PubChem BioAssay AID602350 (Broad Institute, 2012)
Measured potencies and affinities stand elsewhere. A number with no mark means an inactive call.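 How the source made its calls: active means absorbance falls by 30% or more versus neutral controls, with a potency fitted within twice the top valid dose; inconclusive means no clear call, values can overlap the other calls; inactive means change opposite to expected direction, plus the rest.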

The compounds below were run against Protein disulfide-isomerase (Homo sapiens) (UniProt P07237) (assay: inhibition of PDI-driven insulin aggregation – biochemical, turbidity, absorbance, cherry-picked samples, dose response (AID 602350;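 further: 0% = neutral controls and -100% = rutin hydrate positive control wells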)). Conditions: recombinant PDI insulin aggregation, absorbance 650 nm, 90 min; series mostly up to 19.5 µM; activity change, negative = inhibition: at the top concentration.
Sequence of Protein disulfide-isomerase (Homo sapiens) (P07237 whole entry, looked up): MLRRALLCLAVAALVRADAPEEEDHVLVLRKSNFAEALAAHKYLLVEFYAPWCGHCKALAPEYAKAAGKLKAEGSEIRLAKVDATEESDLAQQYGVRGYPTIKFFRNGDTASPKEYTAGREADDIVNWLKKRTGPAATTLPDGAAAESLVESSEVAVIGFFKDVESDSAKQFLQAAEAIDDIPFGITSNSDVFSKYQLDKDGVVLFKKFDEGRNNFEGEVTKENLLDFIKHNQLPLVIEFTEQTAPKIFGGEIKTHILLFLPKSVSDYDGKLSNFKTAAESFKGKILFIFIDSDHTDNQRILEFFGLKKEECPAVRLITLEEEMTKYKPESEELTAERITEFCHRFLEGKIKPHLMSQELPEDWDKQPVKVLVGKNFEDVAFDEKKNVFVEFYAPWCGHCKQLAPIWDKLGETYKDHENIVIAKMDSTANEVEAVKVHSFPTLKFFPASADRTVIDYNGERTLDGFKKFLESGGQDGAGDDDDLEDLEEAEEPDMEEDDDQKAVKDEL

SMILES | activity change, negative = inhibition
O=C(CN(CCc1ccccc1)C(=O)CNS(=O)(=O)c1ccccc1)NCC1CCCO1 (centres undefined) | 6.4%
CCCCn1c(N)c(N(CC(C)C)C(=O)c2cc(-c3ccncc3)nc3ccccc23)c(=O)[nH]c1=O | 3.08%
O=C(Nc1cccc(S(=O)(=O)Nc2ccc(SC(F)F)cc2)c1)C1CCC1 | -18.6%
O=C(NCc1ccncc1)Nc1cc(Cl)ccc1Cl | -6.29%
Cc1cc(C(=O)Cn2nnc3ccccc3c2=O)c(C)n1-c1ccccc1F | 1.9%
CCCCn1c(SCC(=O)Nc2ccc(C)c(S(=O)(=O)N3CCOCC3)c2)nnc1C(CC)N(C)C (centres undefined) | 18.3%
CCn1c(SCC(=O)NC2CC2)nnc1-c1ccccc1 | -0.025%
CCOC(=O)c1c(CN2CCOCC2)n(-c2ccccc2)c2cc(Br)c(O)cc12 | -9.21%
CCOC(=O)c1c(CN2CCOCC2)n(-c2ccccc2)c2ccc(O)cc12 | -4.1%
O=C(NN1CC(C(=O)OCc2ccccc2F)CC1=O)c1ccccc1 (centres undefined) | -0.039%
COCc1[nH][nH]c(=O)c1C=Nc1ccc(F)cc1F | 18.6%
NC(Cc1ccc(C(F)(F)F)cc1)c1csc(Nc2ccc(C(=O)NCCCO)cn2)n1 (centres undefined) | -1.16%
Nc1ccc(C(=O)NN2C(=O)[C@H](Cl)C2c2ccc(Cl)cc2)cc1 (some centres undefined) | -2.02%
O=C(N/N=C/c1ccc(O)cc1)NC12CC3CC(CC(C3)C1)C2 | -7.74%
CC[C@]12c3[nH]c4cc(-c5ccco5)ccc4c3CCN1C(=O)[C@@H](CC(=O)NCc1ccc(OC)c(OC)c1)C[C@@H]2C(=O)N1CCN(C(=O)C2CC2)CC1 | 12.2%
Cc1cc(NC(=O)COC(=O)C2CC(=O)N(c3ccccc3)C2)no1 (centres undefined) | 8.6%
COc1ccc(C2c3ccc(O)cc3Oc3ncn4nc(-c5cccnc5)nc4c32)cc1OC (centres undefined) | -1.67%
COc1ccccc1NC(=O)c1ccc(NC(=O)COC(=O)c2cccnc2Cl)cc1 | 4.95%
CC12CCC3c4ccc(O)cc4CCC3C1CCC2=O (centres undefined) | 3.29%
O=C(CNC(=O)c1n[nH]c2ccccc12)Nc1cc(Cl)ccc1Cl | 13.9%

SMILES | activity change, negative = inhibition
O=C1N[C@@H](Cc2c[nH]c3ccccc23)COC(=O)[C@@H](Cc2ccc(F)cc2)C/C=C\C[C@H]1CC(=O)N(CCO)Cc1ccccc1 | -34.4%
Cc1nnc(SCc2cc(=O)oc3cc(O)ccc23)n1Cc1ccccc1 | -9.62%
Cc1sc(NC(=O)CCl)c(C(=O)c2ccccc2)c1C | 1.62%
CCOC(=O)CN(c1ccccc1)S(=O)(=O)c1ccc(F)cc1 | -16%
C[C@@H]1CN([C@@H](C)CO)C(=O)Cc2cc(NC(=O)Nc3ccccc3)ccc2O[C@@H]1CN(C)Cc1ccccc1 | -3.98%
CN(C)c1ccc(NC(=O)CN2C(=O)CC(c3ccccc3)=Nc3ccccc32)cc1 | 14%
CC(=O)N1CCC(C(=O)NCCOc2cccc(C)c2)CC1 | 9.17%
Cc1noc(C)c1S(=O)(=O)Nc1ccc2c(c1)CC(=O)N([C@H](C)CO)C[C@@H](C)[C@H](CN(C)S(=O)(=O)c1ccc(F)cc1)O2 | -24.3%
Cc1noc(C)c1S(=O)(=O)Nc1ccc2c(c1)CC(=O)N([C@H](C)CO)C[C@H](C)[C@H](CN(C)S(C)(=O)=O)O2 | 0.398%
CC1(C(=O)Nc2cccc3c2CCCC3)CCN1C(=O)c1cccc(F)c1 (centres undefined) | 2.23%
Cn1nccc1C(=O)Nc1ccc(S(=O)(=O)N2CCCC2)cc1 | 3.68%
O=C1CCC(=O)N1CCc1c[nH]c2ccccc12 | -9.9%
CCOC(=O)c1c(CN2CCN(Cc3ccccc3)CC2)n(C)c2cc(Br)c(OC)cc12 | 3.15%
COc1ccccc1NS(=O)(=O)c1cccc(C(=O)NCC2(N3CCCCC3)CCCCC2)c1 | 10.1%
Cc1ccc(SCC(=O)c2sc(-c3ccccc3)nc2C)cc1 | 2.26%
CNC[C@@H]1Oc2c(NS(C)(=O)=O)cccc2C(=O)N([C@@H](C)CO)C[C@H]1C | -11.5%
Cc1noc(C)c1C(=O)OCC(=O)NCCc1ccc(Cl)cc1 | 19.9%
CC(=O)Oc1ccc(C2OC(=O)c3ccccc3N2C(C)=O)cc1 (centres undefined) | 29% [at 6.8 µM]
CCN(CC(=O)Nc1ccc2c(c1)OCCO2)C(=O)CC1CCCC1 | 0.091%
